# High-throughput results from PubChem BioAssay.
# Only some compounds are listed: those with a hit (about 12% of all), similar ones and a draw of the others.
# L3MBTL1 inh – qHTS Assay for the Inhibitors of L3MBTL1; Lethal(3)malignant brain tumor-like protein 1 (Homo sapiens), Q9Y468; AlphaScreen L3MBTL1–H3K9me1 peptide binding; Potency, µM (highest dose often 57.1 µM), inactives show at the top dose activity, negative = inhibition, hits mostly inhibitors; 0.66% of 230,000 active; AID 485360, 2010; also: % is scaled to controls: 0 for no effect and ±100 for the full control effect; nearly all actives have a fitted effect of over 60% in size
# Target sequence (Q9Y468 whole entry, looked up): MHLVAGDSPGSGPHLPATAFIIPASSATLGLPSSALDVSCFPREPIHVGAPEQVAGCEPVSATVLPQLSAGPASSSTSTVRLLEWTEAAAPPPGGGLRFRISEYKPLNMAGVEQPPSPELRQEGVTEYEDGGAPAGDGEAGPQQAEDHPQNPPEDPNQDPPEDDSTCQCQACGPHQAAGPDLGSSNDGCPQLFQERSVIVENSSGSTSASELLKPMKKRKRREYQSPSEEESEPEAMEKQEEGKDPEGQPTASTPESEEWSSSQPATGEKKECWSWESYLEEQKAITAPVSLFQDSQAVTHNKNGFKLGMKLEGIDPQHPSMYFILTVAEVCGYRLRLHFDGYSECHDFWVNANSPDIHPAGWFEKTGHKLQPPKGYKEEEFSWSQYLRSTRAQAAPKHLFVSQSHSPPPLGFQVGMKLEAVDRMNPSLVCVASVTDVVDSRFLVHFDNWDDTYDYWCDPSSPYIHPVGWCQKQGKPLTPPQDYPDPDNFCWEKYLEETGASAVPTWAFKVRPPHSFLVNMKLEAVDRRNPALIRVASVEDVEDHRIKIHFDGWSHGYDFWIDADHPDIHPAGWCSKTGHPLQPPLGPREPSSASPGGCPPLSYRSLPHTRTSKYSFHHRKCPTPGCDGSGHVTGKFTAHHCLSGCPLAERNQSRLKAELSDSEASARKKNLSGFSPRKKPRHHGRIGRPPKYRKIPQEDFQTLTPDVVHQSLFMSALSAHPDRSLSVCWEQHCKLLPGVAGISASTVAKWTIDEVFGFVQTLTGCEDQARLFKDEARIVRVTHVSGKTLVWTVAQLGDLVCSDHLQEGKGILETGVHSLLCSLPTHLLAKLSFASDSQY
#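 L3MBTL1 50 nM + b-AHA-H3(1-15)K9me1 75 nM, 30 min RT; compound added, 30 min RT; streptavidin donor/Ni-chelate acceptor beads 10 ug/mL each final, 30 min RT dark; AlphaScreen read.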
# G9a inh – qHTS Assay for Inhibitors of Histone Lysine Methyltransferase G9a | 8.8% of 350,000 active | Potency, µM (titrated, usually from 102 µM), for the others: at the highest dose activity, negative = inhibition, most hits filed as inhibitors | AID 504332, 2011 | G9a H3K9 monomethylation, AlphaScreen, 2 h | Histone-lysine N-methyltransferase EHMT2 (Homo sapiens), Q96KQ7; also: % is scaled to controls: 0 for no effect and ±100 for the full control effect; nearly all actives have a fitted effect of over 75% in size
#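 Readings reflect AlphaScreen signal from monomethyl-H3K9 antibody detection. HMT at 20 nM; substrate b-H3K9 500 nM; cofactor SAM 20 uM; 2 h RT reaction; compounds tested as titrations in qHTS with 15 min preincubation.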
# HP1b chromo inh – HTS for Inhibitors of HP1-beta Chromodomain Interactions with Methylated Histone Tails. 0.56% of 390,000 active. Potency, µM (series often up to 114 µM), without a hit: top-dose activity change, negative = inhibition, hits mostly inhibitors. AlphaScreen HP1-beta / biotin-H3K9me3 peptide binding; also: nearly all actives have a fitted effect of over 70% in size
#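 AlphaScreen: HP1-beta (50 nM) preformed 30 min with biotin-H3(1-18)K9me3 peptide (50 nM) in PBS pH 7.4, 0.01% Tween-20. Compound added for 30 min at RT, then streptavidin donor/nickel chelate acceptor beads (10 ug/mL) for 30 min.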
# JMJD2A Tudor – qHTS Assay for Inhibitors of JMJD2A-Tudor Domain | Lysine-specific demethylase 4A (Homo sapiens), O75164 | AlphaScreen JMJD2A-Tudor / H3K4me3 peptide binding | Potency, µM (top dose mostly 114 µM), for inactives: at the top dose activity change, negative = inhibition, usual class: inhibitors | 4.4% of 390,000 active | AID 504339, 2011; also: % is scaled to controls: 0 for no effect and ±100 for the full control effect; nearly all actives have a fitted effect of over 50% in size
# BAZ2B inh – qHTS Assay for Inhibitors of BAZ2B; 4.4% of 360,000 active; Potency, µM (series often up to 114 µM), for the others: top-dose activity change, negative = inhibition, most hits filed as inhibitors; AlphaScreen BAZ2B-H3K14Ac peptide displacement; Bromodomain adjacent to zinc finger domain protein 2B (Homo sapiens), Q9UIF8; also: % is scaled to controls: 0 for no effect and ±100 for the full control effect; nearly all actives have a fitted effect of over 60% in size
#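 BAZ2B 50 nM plus b-H3(5-23)K14Ac 50 nM, PBS pH 7.4/0.01% Tween-20, 30 min RT; compound added (max 110 uM), 30 min RT; streptavidin donor/Ni-chelate acceptor beads 10 ug/mL final, 20 min dark; AlphaScreen read.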
# Sfp inh – qHTS Assay for Inhibitors of Bacillus subtilis Sfp phosphopantetheinyl transferase (PPTase); 4'-phosphopantetheinyl transferase ffp (Bacillus subtilis), Q9F4F7; Biochemical Sfp PPTase activity, qHTS; Potency, µM, inactives show largest response in the series, negative = inhibition, hits mostly inhibitors; 3.5% of 310,000 active; AID 1490, 2009;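 also: the enzyme is Sfp with the accession as filed and its product quenches rhodamine fluorescence; 0% = enzyme reaction without inhibitor and -100% = no enzyme wells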
#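 Step 1, compound plus 15 nM Sfp-PPTase, 15 min, room temperature. Step 2, add rhodamine-CoA (5 uM) and BHQ-2-YbbR (12.5 uM). Step 3, read 525/598 nm fluorescence at 0 and 30 min.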
# * marks the source's active call; other numbers are inactive results; ? = inconclusive; . = not tested or not shown; ! = not active in a repeat; [ ] = dose if it differs, or a comment. Calls follow the shape of the dose curve; as a rule, active = well fitted curve in the direction sought with a large enough effect; inconclusive = small, poorly fitted or top-dose-only effect, or another doubt; inactive = no such curve, though single readings can be large; an effect the other way counts as inactive or inconclusive. Potency is read from the fitted curve at half-maximal effect.
SMILES,L3MBTL1 inh,G9a inh,HP1b chromo inh,JMJD2A Tudor,BAZ2B inh,Sfp inh
CCCc1cc(-c2n[nH]c(=S)n2CC(C)C)cs1,1%,2µM*,-2%,79µM*,-30%,-9%
CC(=O)C(=Nc1ccccc1Cl)NNc1ccc(Cl)cc1,?,7.9µM*,50µM*,32µM*,28µM*,-15%
Nc1cnn(Cc2ccccc2F)c1,?,?,?,50µM*,40µM*,8%
Cc1ccc(OCC(=O)Nc2ccc(N3CCCC3)cc2)cc1C,-24%,11µM*,?,32µM*,28µM*,32µM*
O=C(O)c1cccc(NS(=O)(=O)c2cccc3nsnc23)c1,.,16%[59 µM],56%,-12%,-5%,8%
CCc1ccc2c(c1)c1nc(C)sc1n2CC,-2%,?,15%,8%,-26%,28µM*
CCOC(=O)C1CCCN(CCc2ccccc2)C1 (stereo not given),3%,40µM*,-33%,25µM*,?,-11%
COc1ccc(-c2nc3cnc(N4CCOCC4)nc3n(-c3ccccc3)c2=O)cc1,.,5%[0.501 µM],.,.,.,27%
COc1ccccc1NC(=O)C1=C(C)Nc2ncnn2C1c1ccccn1 (stereo not given),.,12%[59 µM],44%,7%,0%,.
O=C(NNC1=Nc2cccc3cccc1c23)c1ccc(Br)cc1,-17%,37%,19%,-35%,-32%,-15%
O=C(CN1CCN(S(=O)(=O)c2ccccc2)CC1)Nc1ccc(N2CCOCC2)cc1,-3%,?,19%,-9%,-5%,9%
CCCCC1=CC2=C(c3ccco3)C(=O)C(C)(OC(=O)c3ccc(OC)cc3)C(=O)C2=CN1CCCCO (stereo not given),.,-2%[12.7 µM],-12%,?,-32%,?
CC(Sc1nnc(Nc2ccccc2)s1)C(=O)Nc1nc(-c2ccccc2)cs1 (stereo not given),-15%[2.29 µM],?,18%,-13%,-22%,29%
COc1cccc(CNCCNC(=O)c2ccco2)c1OC,.,11µM*,-18%,?,50µM*,?
CCCOc1cccc(C2c3c(oc4ccc(F)cc4c3=O)C(=O)N2CCCN2CCOCC2)c1 (stereo not given),.,21%[59 µM],45%,-16%,-1%,.
CC1(C)CC(=O)C(=Cc2cn(CCC#N)nc2-c2ccc(Cl)cc2)C(=O)C1,7%,?,76%,-9%,-7%,79µM*
O=C(Nc1ccc(Br)cc1)c1cccc(-n2cnnn2)c1,.,-7%,-14%,-9%,-18%,7%
Cc1ccccc1OCCCCN1CCCCC1,2%,6%[59 µM],43%,-7%,-3%,15%
CCN(CC)c1ccc(C2C3CCCCC3(O)CCN2C(=O)c2cccs2)cc1 (stereo not given),?,50µM*,-29%,?,?,-13%
CCCCCC[N+](C)(C)CCSSCC[N+](C)(C)CCCCCC,-13%,?,?,-24%,-4%,-18%
C/C=C(/C)C(=O)O[C@H]1C[C@@]2(C)O[C@H]2[C@@H](OC(C)=O)C2(C)CC[C@@](O)(C(C)C)C12 (stereo not given in full),.,.,.,.,.,18%
CCOc1ccc2[nH]c(=O)c(CN(Cc3nnnn3Cc3ccco3)C3CCCCC3)cc2c1,.,?,2%,-27%,45µM*,4µM*
CCOc1ccc2nc(SCC(=O)Nc3ccc4[nH]c(=O)[nH]c4c3)[nH]c2c1,-4%,40µM*,7%,-26%,?,.
CC(C)C(=O)NNc1nc2ccccc2s1,2%,3%,35%,-16%,12%,19%
Cc1nc(C)c(C(=O)OCC(=O)NCCc2ccc(S(N)(=O)=O)cc2)s1,-2%,1%[12.7 µM],16%,-14%,-4%,.
SMILES,L3MBTL1 inh,G9a inh,HP1b chromo inh,JMJD2A Tudor,BAZ2B inh,Sfp inh
Cc1cccc(C(=O)NC2CCN(C(=O)Nc3ccccc3C)CC2)c1,-14%,-2%,11%,1%,3%,5%
Cc1nn(C)c2c1c(-c1ccccc1)cc(=O)n2CC(=O)NC(C)c1ccccc1 (stereo not given),.,-45%[59 µM],40µM*,50µM*,50µM*,.
CC(C)(C)c1n[nH]c(=S)n(N)c1=O,3%,9%[12.7 µM],-22%,5µM*,?,?
CCc1ccc(CNC(=O)CC2C(=O)NCCN2Cc2ccccc2F)nc1 (stereo not given),.,79µM*,51%,-15%,-19%,15%
O=C(Nc1cccc(Cl)c1)c1cc(N=Nc2ccc([N+](=O)[O-])cc2Cl)ccc1O,?,2.8µM*,?,4.5µM*,2.8µM*,-24%
CCc1ccc(NC(=O)Cn2nc(C(F)(F)F)c3c2CCCC3)cc1,.,4%[59 µM],45%,-5%,1%,.
Cc1ccc(C2CC(=O)NC(SCc3ccccc3)=C2C#N)cc1 (stereo not given),2%,-10%[59 µM],-10%,89µM*,-12%,7%
COc1ccc(NC(=O)N2CCC3(CC2)CCN(C(=O)c2cccc(F)c2)CC3)cc1,.,-2%[12.7 µM],.,.,.,18%
O=c1/c(=C/c2ccc(O)c([N+](=O)[O-])c2)sc2nc3ccccc3n12,-9%,?,?,45µM*,?,3%
O=C(NC(=S)N1CCCC1)c1ccccc1Cl,.,17%,18%,-2%,-14%,14%
O=C(OCC#CCSc1nnc(-c2cccc3ccccc23)o1)c1cc(F)c(F)c(F)c1,.,.,.,21%,.,.
O=c1[nH]c(/C=C/c2cccc([N+](=O)[O-])c2)c([N+](=O)[O-])c(=O)[nH]1,13%,79µM*,-6%,-4%,13%,-19%
COc1cc(C2/C(=C(\O)c3ccc4c(c3)OCCO4)C(=O)C(=O)N2Cc2ccco2)cc(OC)c1OC (stereo not given),.,50µM*,12%,-16%,-36%,?
Cc1ccc(CSc2nc3cccnc3n2Cc2ccc(C(=O)NC3CCCCC3)cc2)cc1,.,4%[59 µM],27%,-11%,-2%,.
Cc1nc2cnc(OCc3ccccc3)nc2n(Cc2ccc(F)cc2)c1=O,.,1%[12.7 µM],.,.,.,-22%
O=C(O)C1Cc2ccccc2CN1C(=O)CCl (stereo not given),-12%,8.9µM*,14%,?,.,-1%
COc1cc(CC(=O)OCC(=O)NC2CCCC2)cc(OC)c1OC,43%,-17%[59 µM],34%,-7%,28%,.
O=C1CCCC2=C1C1(CCSC1)N=C(Nc1nc3ccccc3o1)N2 (stereo not given),.,.,.,-2%,.,.
COc1ccc(N(CC(=O)Nc2cc(C)ccc2C)S(=O)(=O)c2ccccc2[N+](=O)[O-])c(OC)c1,3%,.,-20%,?,-23%,-23%
Cc1cc(NC(=O)CSc2nc(-c3cccc(F)c3)nc3c2c(=O)n(C)c(=O)n3C)no1,.,3%[59 µM],20%[57 µM],-10%,-1%,.
CCCCOC(=O)Cn1c(=O)oc2ccc(C)cc21,18%,11%[59 µM],51%,5%,18%,17%
